Reference: the supplement of paper PMC8975748
Counter-ions that a name gives are not always drawn. ± gives the standard deviation of the averaged measurements.

What was measured:
[1] = system: Saccharomyces cerevisiae BY4741 SeMeCo community; assay: mean cell size (pixel area) (pixels); higher = larger cells; conditions: 10 µM; 24 h; SM minimal medium
Outline: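 A four-plasmid fluorescent Saccharomyces cerevisiae BY4741 community was tested; each plasmid complements one auxotrophy and carries a fluorescent marker. An overnight preculture at OD600 = 1.0 was diluted to OD600 = 0.3, and 70 µl was added to 384-well plates acoustically predosed with drug (final 10 µM) in SM medium for 24 h. Cells were fixed with paraformaldehyde and imaged by automated confocal microscopy, with analysis in Harmony. Mean cell pixel area per well is averaged over 3 replicates. Same SeMeCo high-content imaging drug screen: Selleck FDA-approved drugs at 10 µM, 24 h in SM medium, 384-well plates, 3 replicates.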

[2] = system: Saccharomyces cerevisiae BY4741 SeMeCo community; assay: z-score of prototroph abundance vs DMSO median; higher = larger share of this subpopulation than in DMSO controls; conditions: 10 µM; 24 h; SM minimal medium; subpopulation (auxotrophy): Prototroph
Outline: (§1)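 A Saccharomyces cerevisiae BY4741 community carried four plasmids, each restoring one auxotrophy and encoding a distinct fluorescent protein. It was pre-grown overnight to OD600 1.0, diluted to 0.3, and 70 µl was added to 384-well plates acoustically predosed with library drugs (10 µM final), then grown 24 h in minimal SM medium. Cells were paraformaldehyde-fixed and imaged by automated confocal microscopy, with single-auxotroph fluorescent strains setting thresholds and autofluorescence correction. Each subpopulation's abundance was scored as a z-score against the vehicle-well median.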

[3] = system: Saccharomyces cerevisiae BY4741 SeMeCo community; assay: z-score of subpopulation abundance vs DMSO median, subpopulation auxotrophic for M; higher = larger share of this subpopulation than in DMSO controls; conditions: 10 µM; 24 h; SM minimal medium; subpopulation (auxotrophy): M
Outline: as §1

[4] = system: Saccharomyces cerevisiae BY4741 SeMeCo community; assay: z-score of subpopulation abundance vs DMSO median, subpopulation auxotrophic for L; higher = larger share of this subpopulation than in DMSO controls; conditions: 10 µM; 24 h; SM minimal medium; subpopulation (auxotrophy): L
Outline: as §1

[5] = system: Saccharomyces cerevisiae BY4741 SeMeCo community; assay: z-score of subpopulation abundance vs DMSO median, subpopulation auxotrophic for U; higher = larger share of this subpopulation than in DMSO controls; conditions: 10 µM; 24 h; SM minimal medium; subpopulation (auxotrophy): U
Outline: as §1

[6] = system: Saccharomyces cerevisiae BY4741 SeMeCo community; assay: z-score of subpopulation abundance vs DMSO median, subpopulation auxotrophic for LU; higher = larger share of this subpopulation than in DMSO controls; conditions: 10 µM; 24 h; SM minimal medium; subpopulation (auxotrophy): LU
Outline: as §1

[7] = system: Saccharomyces cerevisiae BY4741 SeMeCo community; assay: z-score of subpopulation abundance vs DMSO median, subpopulation auxotrophic for HM; higher = larger share of this subpopulation than in DMSO controls; conditions: 10 µM; 24 h; SM minimal medium; subpopulation (auxotrophy): HM
Outline: as §1

[8] = system: Saccharomyces cerevisiae BY4741 SeMeCo community; assay: z-score of subpopulation abundance vs DMSO median, subpopulation auxotrophic for HU; higher = larger share of this subpopulation than in DMSO controls; conditions: 10 µM; 24 h; SM minimal medium; subpopulation (auxotrophy): HU
Outline: as §1

[9] = system: Saccharomyces cerevisiae BY4741 SeMeCo community; assay: z-score of subpopulation abundance vs DMSO median, subpopulation auxotrophic for HL; higher = larger share of this subpopulation than in DMSO controls; conditions: 10 µM; 24 h; SM minimal medium; subpopulation (auxotrophy): HL
Outline: as §1

[10] = system: Saccharomyces cerevisiae BY4741 SeMeCo community; assay: z-score of subpopulation abundance vs DMSO median, subpopulation auxotrophic for HLU; higher = larger share of this subpopulation than in DMSO controls; conditions: 10 µM; 24 h; SM minimal medium; subpopulation (auxotrophy): HLU
Outline: as §1

[11] = system: Saccharomyces cerevisiae BY4741 SeMeCo community; assay: z-score of subpopulation abundance vs DMSO median, subpopulation auxotrophic for HLM; higher = larger share of this subpopulation than in DMSO controls; conditions: 10 µM; 24 h; SM minimal medium; subpopulation (auxotrophy): HLM
Outline: as §1

[12] = system: Saccharomyces cerevisiae BY4741 SeMeCo community; assay: z-score of subpopulation abundance vs DMSO median, subpopulation auxotrophic for HLUM; higher = larger share of this subpopulation than in DMSO controls; conditions: 10 µM; 24 h; SM minimal medium; subpopulation (auxotrophy): HLUM
Outline: as §1

[13] = system: Saccharomyces cerevisiae BY4741 SeMeCo community; assay: z-score of subpopulation abundance vs DMSO median, subpopulation auxotrophic for H; higher = larger share of this subpopulation than in DMSO controls; conditions: 10 µM; 24 h; SM minimal medium; subpopulation (auxotrophy): H
Outline: as §1

[14] = system: Saccharomyces cerevisiae BY4741 SeMeCo community; assay: z-score of subpopulation abundance vs DMSO median, subpopulation auxotrophic for LM; higher = larger share of this subpopulation than in DMSO controls; conditions: 10 µM; 24 h; SM minimal medium; subpopulation (auxotrophy): LM
Outline: as §1

[15] = system: Saccharomyces cerevisiae BY4741 SeMeCo community; assay: z-score of subpopulation abundance vs DMSO median, subpopulation auxotrophic for UM; higher = larger share of this subpopulation than in DMSO controls; conditions: 10 µM; 24 h; SM minimal medium; subpopulation (auxotrophy): UM
Outline: as §1

[16] = system: Saccharomyces cerevisiae BY4741 SeMeCo community; assay: z-score of subpopulation abundance vs DMSO median, subpopulation auxotrophic for LUM; higher = larger share of this subpopulation than in DMSO controls; conditions: 10 µM; 24 h; SM minimal medium; subpopulation (auxotrophy): LUM
Outline: as §1

[17] = system: Saccharomyces cerevisiae BY4741 SeMeCo community; assay: z-score of subpopulation abundance vs DMSO median, subpopulation auxotrophic for HUM; higher = larger share of this subpopulation than in DMSO controls; conditions: 10 µM; 24 h; SM minimal medium; subpopulation (auxotrophy): HUM
Outline: as §1

Structure (SMILES) | mean cell size [1] | z-score of prototroph abundance [2] | z-score of subpopulation abundance [3] | z-score of subpopulation abundance [4] | z-score of subpopulation abundance [5] | z-score of subpopulation abundance [6] | z-score of subpopulation abundance [7] | z-score of subpopulation abundance [8] | z-score of subpopulation abundance [9] | z-score of subpopulation abundance [10] | z-score of subpopulation abundance [11] | z-score of subpopulation abundance [12] | z-score of subpopulation abundance [13] | z-score of subpopulation abundance [14] | z-score of subpopulation abundance [15] | z-score of subpopulation abundance [16] | z-score of subpopulation abundance [17]
CCC(=O)NS(=O)(=O)c1ccc(-c2c(-c3ccccc3)noc2C)cc1 [Parecoxib Sodium] | 12.39 ± 0.068 | -1.76 | 0.75 | 0.68 | 0.97 | 0.31 | 1.65 | 0.55 | 1.38 | 0.91 | 0.26 | 0.78 |  |  |  |  | 
CCn1cc(C(=O)O)c(=O)c2cc(F)c(N3CCNC(C)C3)c(F)c21 (stereo unspecified) [Lomefloxacin HCl] |  | -1.02 | 1.99 | 1.02 |  | 0.53 | 1.66 |  |  | 1.38 | 0.25 | 0.54 | 0.73 | 1.35 | 0.51 | 1.32 | 
CO[C@H]1C[C@@H]2CC[C@@H](C)[C@@](O)(O2)C(=O)C(=O)N2CCCC[C@H]2C(=O)O[C@H]([C@H](C)C[C@@H]2CC[C@@H](OC(=O)C(C)(CO)CO)[C@H](OC)C2)CC(=O)[C@H](C)/C=C(\C)[C@@H](O)[C@@H](OC)C(=O)[C@H](C)C[C@H](C)/C=C/C=C/C=C/1C | 14.17 ± 0.036 | -18.4 | -1.76 | -0.9 | 3.43 | 4.31 | 23.9 | 28 | 15.9 | 28 |  | 31.6 | 13.5 | 5.51 | 11.2 | 14.2 | 28.7
CC[C@H]1OC(=O)C[C@@H](O)[C@H](C)[C@@H](O[C@@H]2O[C@H](C)[C@@H](O)[C@H](N(C)C)[C@H]2O)[C@@H](CCN2C[C@H](C)C[C@H](C)C2)C[C@@H](C)C(=O)/C=C/C(C)=C/[C@@H]1CO[C@@H]1O[C@H](C)[C@@H](O)[C@@H](OC)[C@H]1OC [Tilmicosin] | 12.4 ± 0.17 | -1.13 | -0.16 | 0.75 | 0.52 | 1.26 | 0.93 |  | 1.91 | 0.58 | 0.13 |  | 0.98 |  | 0.65 | 1.68 | 
CCCOc1ccc(C(=O)OCCN(CC)CC)cc1N [Proparacaine HCl] |  | 0.46 | -0.55 | 0.26 | 0.18 | 0.25 | -0.65 | -0.31 | -0.68 | -0.61 | -0.35 | -0.51 | -0.4 |  | -0.06 | -0.49 | 
OCc1ccc(Cl)cc1Cl [2,4-dichlorobenzyl alcohol] | 12.32 ± 0.052 | -0.15 | -0.73 | 0.8 |  | 1.19 | -0.64 | -0.65 | 0.12 | 0.04 |  | 0.69 | 0 | 0.21 | -0.17 | -0.03 | -0.47
CN(C)CCc1c[nH]c2ccc(CS(=O)(=O)N3CCCC3)cc12 [Almotriptan Malate] |  | 0.66 | -0.37 | 0.74 | -0.42 | 0.07 |  | 0 | -0.69 | -0.86 | -0.23 | -0.37 | -0.37 | -0.71 | -0.12 | -0.23 | 
CCn1cc(C(=O)O)c(=O)c2cc(F)c(N3CCNCC3)nc21 [Enoxacin Sesquihydrate] | 12.2 ± 0.23 | -0.92 | 0.76 | -0.96 | 1.2 | 0.91 | 0.03 | 0.47 |  | -0.17 |  | -0.27 | -1.49 | 0 | 1.24 | 0.36 | 0.88
